Source: the supplement of paper PMC7695840

These compounds were tested on Staphylococcus aureus MW2 delta-mecA (mecA-) (assay: normalized GFP fluorescence (growth of mecA- strain) (fraction of control range); higher = more growth of mecA- strain). Conditions: compound concentration: 150 uM; cefoxitin: subinhibitory; fluorescent label: GFP.
Procedure, shortened: (§1)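 Pre-induced S. aureus MW2 cells with the gene (DsRed) and without it (GFP) were mixed 1:1 in LB holding a subinhibitory antibiotic dose set daily and grown on 150 μM compound (1.5% DMSO) in 1536-well plates, single replicate, for 20 h at 37 °C. DsRed (540/590) and GFP (485/520) readings were scaled per plate between single-strain control medians. Plates with high untreated ratios and rows with DsRed/GFP >10 were excluded.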

Row | Compound | normalized GFP fluorescence
1 | CO[C@@]1(NC(=O)Cc2cccs2)C(=O)N2C(C(=O)O)=C(COC(N)=O)CS[C@@H]21 | 0.00393
2 | C=CCCCCCCCCC(=O)O | 0.13
3 | Oc1c(Cl)cc(Cl)c(Cl)c1Cc1c(O)c(Cl)cc(Cl)c1Cl | 0.11
4 | N#CC[C@H](C1CCCC1)n1cc(-c2ncnc3[nH]ccc23)cn1 | 0.187
5 | CCOC(=O)C1=C(C)NC(C)=C(C(=O)OCC)C1c1ccccc1/C=C/C(=O)OC(C)(C)C [Lacidipine (Lacipil, Motens)] | 0.112
6 | C[C@@H](O)[C@H]1C(=O)N2C(C(=O)O)=C(SCCNC=N)C[C@H]12 | -0.0325
7 | CC1(C)[C@H](C(=O)O)N2C(=O)C[C@H]2S1(=O)=O | 0.00608
8 | C#C[C@]1(O)CC[C@H]2[C@@H]3CCC4=CC(=O)CC[C@@H]4[C@H]3CC[C@@]21C [Norethindrone (Norethisterone)] | 0.268

The compounds below were run on Staphylococcus aureus MW2 (mecA+) (assay: normalized DsRed fluorescence (growth of mecA+ strain) (fraction of control range); higher = more growth of mecA+ strain). Conditions: compound concentration: 150 uM; cefoxitin: subinhibitory; fluorescent label: DsRed.
Procedure, shortened: as §1

Row | Compound | normalized DsRed fluorescence
9 | CC1=C(/C=C/C(C)=C/C=C/C(C)=C/CO)C(C)(C)CCC1 | 0.677
10 | O=C(Nc1cccc2c(=O)cc(-c3nnn[nH]3)oc12)c1ccc(OCCCCc2ccccc2)cc1 [Pranlukast] | 0.714
11 | CCCS(=O)(=O)Nc1ccc(F)c(C(=O)c2c[nH]c3ncc(-c4ccc(Cl)cc4)cc23)c1F [Vemurafenib (PLX4032)] | 0.489
12 | CCC(=O)NCC[C@@H]1CCc2ccc3c(c21)CCO3 | 0.671
13 | C[C@H](CS)C(=O)N1CCC[C@H]1C(=O)O | 0.842
14 | CC(C)Cc1ccc([C@H](C)C(=O)O)cc1 | 0.388
15 | Cc1c(C(=O)NN2CCCCC2)nn(-c2ccc(Cl)cc2Cl)c1-c1ccc(Cl)cc1 | 0.769
16 | CCOc1cc(CC(=O)N[C@@H](CC(C)C)c2ccccc2N2CCCCC2)ccc1C(=O)O | 0.578
17 | NC(=O)c1cc[n+](CC2=C(C(=O)O)N3C(=O)[C@@H](NC(=O)[C@@H](c4ccccc4)S(=O)(=O)[O-])[C@H]3SC2)cc1 | 1.03
18 | CC(=O)Oc1ccccc1C(=O)O [Aspirin (Acetylsalicylic acid)] | 0.803
19 | Cn1c(=O)c2c(ncn2CC2OCCO2)n(C)c1=O | 1.05
20 | CC(=O)CCCCn1c(=O)c2c(ncn2C)n(C)c1=O | 0.952
21 | CN(C)C/C=C/C(=O)Nc1cc2c(Nc3ccc(F)c(Cl)c3)ncnc2cc1O[C@H]1CCOC1 [Afatinib (BIBW2992)] | 1.68
22 | O=C(CCCN1CC=C(n2c(=O)[nH]c3ccccc32)CC1)c1ccc(F)cc1 | 0.702
23 | N#CC[C@H](C1CCCC1)n1cc(-c2ncnc3[nH]ccc23)cn1 | 0.956
24 | C#C[C@]1(O)CC[C@H]2[C@@H]3CCC4=CC(=O)CC[C@@H]4[C@H]3CC[C@@]21C [Norethindrone (Norethisterone)] | 0.621
